Assay outcomes as filed in PubChem BioAssay.
NPC1 promoter act: qHTS Assay for NPC1 Promoter Activators; Potency, µM (top dose mostly 9.22 µM), without a hit: at the top dose activation, usual class: activators; 320,000 compounds, 2.4% hits; Huh7 NPC1 promoter luciferase reporter, 24 h; note: % of control where 0% means no effect; nearly all actives have a fitted effect of over 60% in size
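Luminescence read-out of NPC1 promoter-driven luciferase in stably transfected Huh7 cells; compounds delivered in DMSO and left 24 h at 37C, 5% CO2, qHTS titration format.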
ELG1 genotox: qHTS screen for small molecules that induce genotoxicity in human embryonic kidney (HEK293T) cells expressing luciferase-tagged ELG1 | HEK293T ELG1-luciferase reporter, luminescence, 16 h | 330,000 compounds, 1.3% hits | Potency, µM (highest dose often 46 µM), for the others: at the highest dose activity change, positive = activation, hits mostly activators | AID 504466, 2011; note: % of control where 0% means no effect; nearly all actives have a fitted effect of over 60% in size
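Genotoxicity was scored as increased ELG1-luciferase reporter signal, measured by ONE-Glo luminescence (30 min, room temperature). Compound or vehicle exposure of the HEK293T reporter cells lasted 16 hr at 37°C.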
Rab9 promoter act: qHTS Assay for Rab9 Promoter Activators; 320,000 compounds, 2.8% hits; Potency, µM (top dose mostly 9.22 µM), for inactives: at the top dose activation, negative = inhibition, hits mostly activators; Huh7 Rab9 promoter-luciferase reporter, luminescence, 24 h; AID 485297, 2010; note: % of control where 0% means no effect; nearly all actives have a fitted effect of over 60% in size
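Luciferase signal after 10 min detection reagent at ambient indicates Rab9 promoter upregulation; stably transfected Huh7 cells were treated 24 h with compound in DMSO at 37 °C, 5% CO2.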
FLuc modulator: qHTS profiling assay for firefly luciferase inhibitor/activator using purifed enzyme and Km concentrations of substrates (counterscreen for miR-21 project); Luciferin 4-monooxygenase (Photinus pyralis), P08659; purified FLuc, Km substrates, luminescence inhibition; Potency, µM (series often up to 57.5 µM), without a hit: top-dose activity change, negative = inhibition, hits mostly inhibitors; 360,000 compounds, 6.9% hits; AID 588342, 2011;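 note: plate controls were vehicle for no effect and reference inhibitor for full effect; nearly all actives have a fitted effect of over 55% in size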
Target sequence (P08659 whole entry, looked up): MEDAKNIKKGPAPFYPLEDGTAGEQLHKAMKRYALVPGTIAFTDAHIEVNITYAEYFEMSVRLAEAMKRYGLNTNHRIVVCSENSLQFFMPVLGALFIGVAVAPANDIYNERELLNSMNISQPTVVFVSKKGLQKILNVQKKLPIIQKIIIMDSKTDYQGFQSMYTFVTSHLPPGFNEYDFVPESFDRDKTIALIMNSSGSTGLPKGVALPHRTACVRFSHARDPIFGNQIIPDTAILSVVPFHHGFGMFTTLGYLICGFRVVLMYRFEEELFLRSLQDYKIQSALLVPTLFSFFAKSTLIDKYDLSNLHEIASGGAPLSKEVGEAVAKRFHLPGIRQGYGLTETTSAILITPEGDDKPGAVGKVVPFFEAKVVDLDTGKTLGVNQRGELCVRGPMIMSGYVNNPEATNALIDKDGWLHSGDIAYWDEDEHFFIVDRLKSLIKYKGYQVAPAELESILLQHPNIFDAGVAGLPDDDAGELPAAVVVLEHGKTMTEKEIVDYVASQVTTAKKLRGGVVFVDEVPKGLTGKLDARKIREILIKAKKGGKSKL
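Biochemical qHTS of compounds, final roughly 60 µM downward over six points, against 10 nM purified firefly luciferase using Km concentrations of substrates (10 uM D-luciferin, 10 uM ATP) in Tris acetate pH 7.5 buffer; luminescence output.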
ELG1 DNA repair: qHTS screen for small molecules that inhibit ELG1-dependent DNA repair in human embryonic kidney (HEK293T) cells expressing luciferase-tagged ELG1. AID 504467, 2011. Potency, µM (series often up to 46.1 µM), without a hit: at the highest dose activity change, negative = inhibition, actives largely listed as inhibitors. HEK293T ELG1-luciferase reporter, luminescence, 16 h; DNA damage induced by 5-fluorouridine. 330,000 compounds, 2.3% hits; note: % is set by controls: 0 for no effect and ±100 for the full control effect; nearly all actives have a fitted effect of over 55% in size
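Luminescence from the luciferase reporter, measured 30 min after ONE-Glo reagent at room temperature, was the read-out. Beforehand, 2,000 cells per well were exposed for 16 hr at 37 °C to 5-fluorouridine together with compound or vehicle.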
SMN2 splice enh: qHTS Assay for Enhancers of SMN2 Splice Variant Expression; HEK293 SMN2-luciferase splicing reporter, luminescence, 30-36 h; Potency, µM (highest dose often 46.1 µM), inactives show top-dose activity change, positive = activation, hits mostly activators; 210,000 compounds, 2.8% hits; AID 1458, 2008; note: % of control where 0% means no effect; nearly all actives have a fitted effect of over 55% in size
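HEK293 cells carry an SMN2 minigene-luciferase reporter in which exon 7 inclusion puts luciferase in frame. Cells were seeded at 2000 cells/well, attached for 10-12 hours, then exposed to compounds for 30-36 hours at 37C before ONE-Glo luminescence.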
* = called active by the depositor; ? = inconclusive; . = no result shown; [ ] = remark or other dose. Hits are enriched below; roughly 9.3% of the tested compounds scored in any of these assays. Calls come from the whole dose curve; as a rule, active = well fitted curve in the direction sought with a large enough effect; inconclusive = small, poorly fitted or top-dose-only effect, or another doubt; inactive = no such curve, though single readings can be large; an effect the other way counts as inactive or inconclusive. Potency is the fitted concentration of half-maximal effect.

SMILES	NPC1 promoter act	ELG1 genotox	Rab9 promoter act	FLuc modulator	ELG1 DNA repair	SMN2 splice enh
CC(C)n1cnc2c(oc3ccccc32)c1=O	6.6%	14.4%	11.2%	16.9µM*	?	.
COc1cc(C2CC(=O)N(CC(=O)NCC3CCCO3)c3ccccc3S2)cc(OC)c1OC (configuration not stated)	0.4%	-3.8%	-5.4%	-1.6%	-7.7%	6.1%
CC(C)c1cc(C(=O)NNC(=S)NCc2ccco2)c(O)c(C(C)C)c1	-1.1%	-6.0%	2.5%	1.4%	18.4µM*	-40.1%
CCc1ccc(Nc2cc(C(=O)NCCCN3CCOCC3)c3ccccc3n2)cc1	-0.8%	-11.8%	6.8%	19µM*	-28.4%	-6.0%
Nc1nnc(-c2ccc(Cl)cc2)s1	18.9%	?	11.2%	?	?	-15.2%
c1ccc(-c2nc3ccccc3nc2-c2ccccn2)nc1	2.3%	-0.1%	0.2%	-6.5%	6.3%	38.9%
COc1ccc(C2C(=O)N(C3CCCCC3)CC(=O)N2CCc2ccc(OC)c(OC)c2)cc1 (configuration not stated)	.	.	.	2.0%	.	.
O=C1CCC/C1=C/Nc1ccc2c(c1)OCO2	10.2%	7.9%	?	16.9µM*	?	?
COc1ccc(C(=O)N2CCC3(CCN(Cc4ccccc4OC)CC3)CC2)cc1	.	.	.	.	.	-15.8%
CCN(CC)S(=O)(=O)c1cccc(C(=O)Nc2ccc3c(c2)OCO3)c1	?	5.8%	?	15.1µM*	?	?
O=C(Nc1ccc2cn[nH]c2c1)c1ccccc1F	2.24µM*	?	2µM*	9.53µM*	?	11.2µM*
CCOc1ccc(CCNC(=O)c2ccc3[nH]c(C)c(C)c3c2)cc1	.	.	.	-19.1%	.	.
Cc1ncoc1C(=O)Nc1cccc(Cl)c1	?	?	?	?	?	26.8%
Cn1cccc1C(=O)NC(=O)COC(=O)CC12CC3CC(CC(C3)C1)C2	1.0%	5.8%	-3.8%	16.9µM*	-0.5%	-7.4%
Nc1ccc(C(=O)N2N=C(c3ccc(F)cc3)CC2(O)C(F)(F)F)cc1 (configuration not stated)	0.5%	1.5%	-2.8%	?	-27.4%	.
CCn1c(/C=C\c2ccccc2C)nc2ccccc2c1=O	0.8%	-3.7%	-0.8%	?	-15.7%	.
O=C(Nc1nc2ccccc2[nH]1)c1cccc(F)c1	?	2.91µM*	?	3.01µM*	?	.
Cc1ccc(C(=O)NCC(=O)OCC(=O)N2CC(C)OC(C)C2)cc1 (configuration not stated)	-2.7%	-6.4%	-3.1%	1.3%	8.9%	.
CCN(CC(=O)Nc1c(F)cccc1F)C(=O)Cc1ccc2c(c1)CCC2	-1.3%	-1.9%	2.1%	2.3%	0.2%	.
CC(C)=CC(=O)O[C@@H]1Cc2cc3ccc(=O)oc3cc2OC1(C)C	-3.7%	-1.2%	-9.5%	3.0%	?	.
COc1ccc(NC(=O)c2ccccc2)cc1	3.55µM*	?	1.78µM*	?	?	.
CC1=CCC(C(=O)O)C(C(=O)Nc2ccc(-c3nc4ccc(C)cc4s3)cc2)C1 (configuration not stated)	?	5.17µM*	22.5%	3.38µM*	?	.
COc1ccc(CCNC(=O)C2CCN(c3nc4ccccc4nc3C(F)(F)F)CC2)c(OC)c1	.	.	.	-0.3%	.	.
CCOc1ccc2nc(NC(=O)CSCC(=O)Nc3cc(C)on3)sc2c1	?	?	3.16µM*	?	?	.
CC(C)C(=O)N[C@@H]1c2ccccc2CC[C@@H]1OCc1ccccc1	.	5.2%	.	.	11.9%	.
SMILES	NPC1 promoter act	ELG1 genotox	Rab9 promoter act	FLuc modulator	ELG1 DNA repair	SMN2 splice enh
Cc1ccc(S(=O)(=O)N2CCOCC2)cc1NC(=O)c1cc2c(s1)CCC2	-1.6%	-4.7%	-4.4%	0.7%	23.1µM*	-15.6%
O=c1[nH]c(S)c(/C=C2\C=Nc3ccccc32)s1	2.5%	6.1%	-2.5%	15.1µM*	0.1%	.
COc1ccccc1C(=O)Nc1ccc2nc(SCCOc3ccccc3C)sc2c1	.	.	.	3.7%	.	.
COc1cccc(C(=O)Nc2cc(-c3cn4cccnc4n3)ccc2C)c1OC	.	.	.	-17.8%	.	.
O=C(NCCN1CCOCC1)c1cc(-c2ccc(Br)cc2)on1	0.4%	0.9%	-5.9%	-15.2%	0.5%	-14.3%
COCCNC(=O)c1ccc(CSc2nc3ccncc3n2Cc2ccccc2)cc1	.	.	.	-2.1%	.	-19.6%
COc1ccc(/C=C2\S/C(=N/S(=O)(=O)c3cccs3)NC2=O)cc1	-4.1%	-0.7%	-0.6%	19µM*	-5.1%	8.6%
COc1ccc(NC2=C(Cl)C(=O)N(CCc3ccccc3)C2=O)c(OC)c1	2.8%	11.9%	-1.5%	?	?	?
Cc1cccc2cc3c(N)c(C(=O)N4CCOCC4)sc3nc12	?	?	0.562µM*	3.79µM*	?	11.2µM*
CCOc1c(Cl)cc(C(=O)Nc2ccccc2C(=O)O)cc1Cl	24.8%	0.6%	?	19µM*	?	?
CC(=O)c1ccc(N(CC(=O)NC2CCCC2)C(=O)CNC(=O)c2ccco2)cc1	-3.8%	7.5%	-1.2%	-1.1%	-3.0%	.
O/N=C/c1ccc2ccccc2n1	?	?	2.82µM*	?	?	.
COC(=O)c1nc2n(n1)C(c1cc(OC)ccc1OC)C=C(c1ccc(Br)cc1)N2 (configuration not stated)	.	.	.	-11.0%	.	.
Cc1cccc(N(C)C(=O)C2CCN(S(=O)(=O)c3cccc4nonc34)CC2)c1	.	.	.	0.0%	.	.
CN(C(=S)Oc1ccc(C(=O)Nc2ccccc2)cc1)c1ccccc1	-3.4%	-0.5%	-10.2%	-12.0%	18.4µM*	-56.9%
COc1ccc(-c2cn3cccnc3n2)cc1NC(=O)Nc1cc(C)ccc1C	18.8%	.	4.4%	2.39µM*	.	10.3%
CCOc1ccc2[nH]cc(S(=O)(=O)c3ccc(C)cc3)c(=O)c2c1	-1.5%	-11.8%	-2.4%	-2.5%	16.4µM*	-12.9%
CC(=O)c1ccc2c(c1)Cc1cc(C(C)=O)ccc1-2	2.51µM*	18.4µM*	1.78µM*	?	?	.
CCCC(CCC)C(=O)NC1CC(=O)N(c2ccc3c(c2)OCCO3)C1 (configuration not stated)	.	.	.	0.4%	.	.
N=C(N)SCCN1CCCCC1	.	.	.	.	.	-11.0%[9.22 µM]
